Data as given in the supplement of paper PMC12340641.

These compounds were tested on HEK293FT dCK*-IKZF1 (assay: relative growth recovery (pomalidomide 10 uM = 100%, DMSO = 0%); higher = more growth rescue (IKZF1 fusion degradation)). Details: compound concentration: 5 uM; AraC concentration: 0.3 uM; overnight pretreatment + 4 days AraC.
Procedure, shortened: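 HEK293FT cells stably expressing an engineered deoxycytidine kinase–IKZF1 fusion were seeded at 300 per well in 384-well plates and given 5 μM compound 2 h later. After overnight incubation at 37 °C, a nucleoside suicide substrate at 0.3 μM was added with medium for 4 days, and on day 5 Hoechst 33342-stained nuclei were counted by whole-well imaging. Growth recovery was normalised per plate between a reference degrader and vehicle, set to 100% and 0% respectively, and the values are means of duplicates run on different days.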

Compound | relative growth recovery
COc1cc2cc(c1Cl)N(C)C(=O)C[C@H](OC(=O)C(C)C)[C@]1(C)O[C@H]1[C@H](C)[C@@H]1C[C@@](O)(NC(=O)O1)[C@H](OC)/C=C/C=C(\C)C2 [Ansamitocin P-3] | -12.4%
COc1ccc(C[C@H]2NC[C@H](O)[C@H]2OC(C)=O)cc1 [anisomycin] | -12.5%
Clc1ccccc1C(c1ccccc1)(c1ccccc1)n1cccn1 | -1.69%
C[C@H]1CCC/C=C/C2C[C@H](O)C[C@H]2[C@H](O)/C=C/C(=O)O1 (some centres not stated) [brefeldin-a] | -10%
N#Cc1nn(-c2c(Cl)cc(C(F)(F)F)cc2Cl)c(N)c1S(=O)C(F)(F)F (configuration not stated) | -1.52%
c1ccc2c(c1)sc1ccccc12 | 1.72%
CCCCCCC[n+]1ccc(-c2cc[n+](CCCCCCC)cc2)cc1 | -3.88%
O=[N+]([O-])c1ccc(Cl)c([N+](=O)[O-])c1 [2,4-dinitrochlorobenzene] | -12.8%
Clc1ccc(C(OCCN2CCCCC2)c2ccccc2)cc1 (configuration not stated) | -0.525%
COC(=O)[C@@]12OC[C@]34[C@H]([C@@H](O)[C@@H]1O)[C@@]1(C)CC(=O)C(O)=C(C)[C@@H]1C[C@H]3OC(=O)[C@H](OC(=O)/C=C(\C)C(C)C)[C@@H]24 [Bruceantin] | -12.3%
CC[C@@H](C(=O)O)C1CC[C@H](C)C([C@@H](C)[C@H](O)[C@H](C)C(=O)[C@H](CC)C2O[C@]3(C=C[C@@H](O)[C@]4(CC[C@@](C)(C5CC[C@](O)(CC)[C@H](C)O5)O4)O3)[C@H](C)C[C@@H]2C)O1 (some centres not stated) [Salinomycin (Procoxacin)] | -1.1%
CCCCCCCCCCCCCCCC[n+]1ccccc1 | -13%
C[C@]12CC[C@H](O)C[C@H]1CC[C@@H]1[C@@H]2CC[C@]2(C)[C@@H](C3=CC(=O)OC3)CC[C@]12O [digitoxigenin] | -12.2%
O=C(CCCN1CCC2(CC1)C(=O)NCN2c1ccccc1)c1ccc(F)cc1 [spiperone] | -0.995%
C(=C\c1ccccc1)/CN1CCN(CCOC(c2ccccc2)c2ccccc2)CC1 | 0.86%
Cc1cc(O)c2c(=O)c3c(O)cc(O)c4c5c(O)cc(O)c6c(=O)c7c(O)cc(C)c8c1c2c(c34)c(c78)c65 [Hypericin] | -3.8%
CC(C)C[C@H](NC(=O)[C@@H](O)[C@H](N)Cc1ccccc1)C(=O)NCCOCCOCCOCC(=O)O[C@H]1CC[C@H]2[C@@H]3CC[C@H]4CC(=O)CC[C@]4(C)[C@H]3CC[C@]12C.O=C(O)C(F)(F)F [PROTAC AR Degrader-4 (TFA)] | 8.26%
CCCCCCCCCCC(=O)O[C@H]1CC[C@H]2[C@@H]3CCC4=CC(=O)CC[C@]4(C)[C@H]3CC[C@]12C [Testosterone (undecanoate)] | -0.23%
COc1ccc2c(c1)/C(=C/c1cnc[nH]1)C(=O)N2 | -7.43%

Compound | relative growth recovery
N#Cc1cn([C@@H]2O[C@H](CO)[C@@H](O)[C@H]2O)c2ncnc(N)c12 [toyocamycin] | -12.9%
CC[C@@]1(O)C(=O)OCc2c1cc1n(c2=O)Cc2cc3ccccc3nc2-1 [camptothecin] | -12.9%
Oc1c(I)cc(I)cc1I | 2.79%
O=c1c2ccccc2[se]n1-c1ccccc1 | -0.075%
Cc1cc(C(C#N)c2ccc(Cl)cc2)c(Cl)cc1NC(=O)c1cc(I)cc(I)c1O (configuration not stated) | -0.555%
O=c1n(Cl)c(=O)n(Cl)c(=O)n1Cl | -1.44%
O=C1/C(=C/c2ccccc2)C[C@@]2(O)C3Cc4ccc(O)c5c4[C@@]2(CCN3CC2CC2)[C@H]1O5 | -12.6%
C=C1[C@@H](C)[C@H]2[C@H](Cc3ccccc3)NC(=O)[C@]23OC(=O)/C=C/[C@H](O)CCC[C@@H](C)C/C=C/[C@H]3[C@@H]1O [Cytochalasin B] | -8.39%
O=C1c2ccccc2C(=O)c2ccccc21 [anthraquinone] | -0.655%
C[C@H]1O[C@@H](O[C@H]2[C@@H](O)C[C@H](O[C@H]3[C@@H](O)C[C@H](O[C@H]4CC[C@@]5(C)[C@H](CC[C@@H]6[C@@H]5C[C@@H](O)[C@]5(C)C(c7coc(O)c7)CC[C@]65O)C4)O[C@@H]3C)O[C@@H]2C)C[C@H](O)[C@@H]1O (some centres not stated) [Digoxin] | -12.6%
O=[N+]([O-])/C=C/c1ccc2c(c1)OCO2 | -13.1%
O=[N+]([O-])c1cc(O)c(O)c([N+](=O)[O-])c1 | 0.23%
CCO[C@H]1O[C@@H]2O[C@@]3(C)CC[C@H]4[C@H](C)CC[C@@H]([C@H]1C)[C@@]24OO3 [Artemotil] | -5.64%
CC[C@@H](C(N)=O)N1CCCC1=O | 0.38%
O=C(CCCN1CCC(n2c(=O)[nH]c3ccccc32)CC1)c1ccc(F)cc1 [benperidol] | 1.78%
Clc1ccc(N2CCN(Cc3c[nH]c4ncccc34)CC2)cc1 | 2.15%
OC1=[C@]([C@]2=C(O)C(C(C=O)=C(O)C(O)=C3C(C)C)=C3C=C2C)C(C)=CC4=C1C(C=O)=C(O)C(O)=C4C(C)C [gossypol] | -11.7%
Fc1ccc(C(OCCN2CCN(CCCc3ccccc3)CC2)c2ccc(F)cc2)cc1 [vanoxerine] | -10.5%
